{"source": "PubChem BioAssay AID651650", "about": "(Sanford-Burnham Center for Chemical Genomics, 2012)"}
{"molecular_target": "Neuropilin-1 (Homo sapiens) (UniProt O14786)", "sequence (O14786 whole entry, looked up)": "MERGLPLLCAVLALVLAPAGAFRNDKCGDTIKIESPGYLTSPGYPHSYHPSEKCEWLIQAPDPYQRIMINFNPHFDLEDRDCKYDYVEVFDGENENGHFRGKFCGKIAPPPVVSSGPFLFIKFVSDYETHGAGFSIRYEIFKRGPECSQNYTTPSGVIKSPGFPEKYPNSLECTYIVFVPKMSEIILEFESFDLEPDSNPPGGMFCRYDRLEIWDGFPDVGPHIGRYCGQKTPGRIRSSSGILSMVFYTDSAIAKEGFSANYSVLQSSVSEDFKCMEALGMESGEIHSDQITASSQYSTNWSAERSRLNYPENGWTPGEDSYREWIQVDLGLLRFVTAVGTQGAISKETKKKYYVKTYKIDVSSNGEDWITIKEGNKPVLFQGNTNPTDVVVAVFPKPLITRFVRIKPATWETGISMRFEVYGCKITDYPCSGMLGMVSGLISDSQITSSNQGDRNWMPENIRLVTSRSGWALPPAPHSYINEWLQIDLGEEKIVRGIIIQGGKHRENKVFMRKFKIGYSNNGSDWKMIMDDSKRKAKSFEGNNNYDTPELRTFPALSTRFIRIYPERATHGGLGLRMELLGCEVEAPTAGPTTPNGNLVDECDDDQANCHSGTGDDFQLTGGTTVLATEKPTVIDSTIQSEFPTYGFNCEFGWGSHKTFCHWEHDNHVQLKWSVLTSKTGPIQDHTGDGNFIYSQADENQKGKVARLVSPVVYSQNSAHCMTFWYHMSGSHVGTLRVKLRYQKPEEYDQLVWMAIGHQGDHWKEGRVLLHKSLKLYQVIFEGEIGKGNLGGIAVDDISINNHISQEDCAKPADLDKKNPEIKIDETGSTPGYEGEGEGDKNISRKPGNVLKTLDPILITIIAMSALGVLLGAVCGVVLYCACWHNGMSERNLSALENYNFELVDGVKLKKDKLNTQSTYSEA", "assay": "blockers of CendR peptide binding to NRP-1 – biochemical, FP and AlphaScreen panel, dose response (AID 651650)", "conditions": "NRP-1 b1b2 / RPARPAR peptide binding, FP or AlphaScreen; run 1, at 100 µM (top of the series)", "units": {"inhibition": "%"}}
{"smiles": "COc1c2ccc(C(=O)NCc3cc(C(F)(F)F)cc(C(F)(F)F)c3)cc2nn1C", "inhibition": 38.2}
{"smiles": "CC(=O)Nc1ccc2nc3c(=O)n(C)c(=O)n(C)c3nc2c1", "inhibition": 84.8}
{"smiles": "Cc1ccc(Nc2c(-c3ccccc3O)nc3ncccn23)cc1", "inhibition": 19.2}
{"smiles": "CCc1ccc(C2CC(=O)N(c3cccc(F)c3)C3=C2C(=O)OC3)cc1", "note": "(centres undefined)", "inhibition": 33.7}
{"smiles": "COC(=O)c1c(NC(=O)CN(c2ccccc2)S(C)(=O)=O)sc2c1CCCC2", "inhibition": 84}
{"smiles": "O=C(NCCOC(=O)c1ccccc1)c1ccccc1", "inhibition": 72.3}
{"smiles": "COc1ccc(OCC(=O)O/N=C(\\N)Cc2ccc(Cl)cc2Cl)cc1", "inhibition": 61.1}
{"smiles": "O=C(Cc1ccccc1Cl)N1CCOCC1", "inhibition": 25.2}
{"smiles": "O=C(NCc1ccccc1)C(c1cccnc1)N(C(=O)c1ccccn1)c1ccccc1F", "note": "(centres undefined)", "inhibition": 43.9}
{"smiles": "CN(c1ccccc1)S(=O)(=O)c1cccc(NC(=O)CSc2nncn2C)c1", "inhibition": 21.8}
{"smiles": "CCc1cc(C(=O)OC)c(NC(=O)c2ccoc2C)s1", "inhibition": 41.2}
{"smiles": "Cc1nc(SCc2ccc(C(=O)O)cc2)nc2c1CCCC2", "inhibition": 41.7}
{"smiles": "O=c1c2ccccc2nc2n1C(CSc1ccc(F)cc1)CS2", "note": "(centres undefined)", "inhibition": 101}
{"smiles": "CCOc1ccc(/C=C2/Sc3ccc(C(=O)NCC4CCCO4)cc3N(C)C2=O)cc1OC", "note": "(centres undefined)", "inhibition": 77.7}
{"smiles": "CCOC(=O)c1cnc(-c2ccccc2)nc1Oc1ccc(OC)cc1", "inhibition": 99.5}
{"smiles": "Cc1ccc(S(=O)(=O)NCC(=O)N(c2ccccc2)C(C(=O)NCc2ccccc2)c2ccco2)cc1", "note": "(centres undefined)", "inhibition": -4.65}
{"smiles": "Cc1cc(NC(=O)COC(=O)c2ccc(C)c(C)c2)no1", "inhibition": 5.88}
{"smiles": "COc1ccc(-c2[nH]ncc2CN(C)CCc2c(C)n[nH]c2C)c(F)c1", "inhibition": -14.2}
{"smiles": "CCOC(=O)/C=C/COc1ccccc1[N+](=O)[O-]", "inhibition": 29.2}
{"smiles": "CN(C)CCn1c(=O)n(-c2ccc(F)cc2)c(=O)c2c3c(sc21)CCCCC3", "inhibition": 77.8}
{"smiles": "Cc1nc2c(OCCC3CCCCC3)cccn2c1N(C)C(=O)CCC1CCCC1", "inhibition": 23.2}
{"smiles": "Cc1ccc(Cn2c(C(C)Nc3nc(-c4ccc(Cl)c([N+](=O)[O-])c4)cs3)nc3cc(C(F)(F)F)ccc32)cc1", "note": "(centres undefined)", "inhibition": 41.6}
{"smiles": "CC1(C)S[C@@H]2[C@H](NC(=O)COc3ccccc3)C(=O)N2C1C(=O)OCc1ccccc1", "note": "(some centres undefined)", "inhibition": 53.2}
{"smiles": "CC(=O)Nc1cc(F)c2c(c1F)Cc1cc(F)ccc1-2", "inhibition": 64}
{"smiles": "CC(C)(C)OC(=O)NCc1ccc(CNC(=O)c2nc[nH]c2C(=O)N2CCN(C(=O)OC(C)(C)C)CC2)cc1", "inhibition": 16.3}
{"smiles": "Cc1nn(-c2ccccc2)c(C)c1C(=O)OCC(=O)Nc1ccccc1", "inhibition": 20.2}
{"smiles": "CCOC(=O)Cc1ccc(NS(=O)(=O)c2ccc(SC)cc2)cc1", "inhibition": 19.4}
{"smiles": "Cc1cnccc1CNC(=O)CC1C(=O)NCCN1CC(C)(C)C", "note": "(centres undefined)", "inhibition": 57.6}
{"smiles": "CN1CCC(=NNC(=O)c2ccco2)CC1", "inhibition": 17.4}
{"smiles": "CCC1CCCCN1CCCNC(=O)C1CCCN(S(=O)(=O)N2CC(C)CC(C)C2)C1", "note": "(centres undefined)", "inhibition": 60.7}
{"smiles": "O=C(NCc1ccccc1)c1cccc(S(=O)(=O)N2CCCCC2)c1", "inhibition": 61.2}
{"smiles": "O=C(CSc1nc2ccccc2c(=O)n1-c1ccc(F)cc1F)Nc1ccc2c(c1)CCC2", "inhibition": 21.2}
{"smiles": "CCc1cccc(NC(=O)CCc2c(C)nn(-c3ccc(N4CCOCC4)nn3)c2C)c1", "inhibition": 75.8}
{"smiles": "COCCNC(=S)N(CCc1c(C)[nH]c2ccc(F)cc12)Cc1cccs1", "inhibition": 34.4}
{"smiles": "O=C(O)c1ccc(C(=O)Nc2cccc3ccccc23)c(C(=O)O)c1", "inhibition": 76.6}
{"smiles": "CCOC(=O)C1(O)CC(C)=NN1C(=O)c1cccc(Br)c1", "note": "(centres undefined)", "inhibition": 35.1}
{"smiles": "Cc1ccc(CN(CC(=O)NC2CCCCC2)C(=O)c2csnn2)cc1", "inhibition": 30.2}
{"smiles": "Cc1ccccc1NC(=S)NC(=O)COc1ccccc1C", "inhibition": 98.2}
{"smiles": "CC(=O)c1ccc(OCC(=O)Nc2nnc(C3CC3)s2)cc1", "inhibition": -27.1}
